In PubChem BioAssay:
Calls of active or inactive are those of the source. Unless noted, how the calls were made is not given here.

How the values were obtained:
[1] = compound effects on lung adenocarcinoma cell viability – A549, calcein-AM fluorescence, 48 h, basal, profiling panel (AID 1162); conditions: higher = more signal; further: test concentration not given here
[2] = compound effects on differentiated 3T3-L1 adipocyte viability – cell-based, 3T3-L1 adipocytes, calcein-AM fluorescence, 48 h, basal, profiling panel (AID 1163); conditions: 3T3-L1 adipocytes viability, higher = more signal; further: test concentration not given here
[3] = compound effects on hepatocellular carcinoma cell viability – HepG2, calcein-AM fluorescence, 48 h, basal, profiling panel (AID 1164); conditions: higher = more signal; further: test concentration not given here
[4] = compound effects on multiple myeloma cell viability – MM1S, calcein-AM fluorescence, 48 h, basal, profiling panel (AID 1165); conditions: higher = more signal; further: test concentration not given here
[5] = calcein-AM signal in unstimulated myeloma cells – cell-based, calcein-AM fluorescence, 48 h, PK04 Diversity Set, profiling panel (AID 1166); conditions: RPMI8226 myeloma viability, higher = more signal;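 further: cells grown under basal conditions without added stimulus; test concentration not given here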
[6] = JC-1 mitochondrial signal, unstimulated HepG2 cells – cell-based, JC-1 fluorescence, 24 h, 100 nL compound, profiling panel (AID 1167); conditions: HepG2 mitochondrial potential, higher = more signal; further: test concentration not given here
[7] = JC-1 mitochondrial signal, unstimulated adipocytes – cell-based, JC-1 fluorescence, 3T3-L1 adipocytes, 24 h, 100 nL compound, profiling panel (AID 1168); conditions: JC-1 mitochondrial fluorescence, higher = more signal, called active from +8 up or from −8 down; further: test concentration not given here
[8] = JC-1 mitochondrial signal, unstimulated myeloma cells – cell-based, JC-1 fluorescence, RPMI8226, 24 h, 100 nL compound, profiling panel (AID 1169); conditions: JC-1 mitochondrial potential fluorescence, higher = more signal; further: test concentration not given here
[9] = JC-1 mitochondrial signal, unstimulated MM1S myeloma – cell-based, JC-1 fluorescence, 24 h, 100 nL compound, profiling panel (AID 1170); conditions: MM1S mitochondrial potential, higher = more signal; further: test concentration not given here
[10] = resazurin metabolic signal in A549 cells – cell-based, resazurin fluorescence, 24 h, PK04 Diversity Set, profiling panel (AID 1171); conditions: A549 viability, higher = more signal, called active from +8 up or from −8 down; further: test concentration not given here
[11] = resazurin metabolic signal in HepG2 cells – cell-based, resazurin fluorescence, 24 h, PK04 Diversity Set, profiling panel (AID 1172); conditions: HepG2 viability, higher = more signal; further: test concentration not given here
[12] = budding yeast growth changes without added modifier – OD600, strain BY4716, 24 h, basal condition, primary screen (AID 1173); conditions: S. cerevisiae BY4716 growth, OD600, 24 h; higher = more signal, called active from +8 up or from −8 down
[13] = viability profiling in MM1S myeloma cells – cell-based, resazurin fluorescence, basal, 24 h, PK04 Diversity Set, profiling panel (AID 1174); conditions: higher = more signal, called active from +8 up or from −8 down; further: test concentration not given here
[14] = target: Dihydroorotate dehydrogenase (quinone), mitochondrial (Plasmodium falciparum (isolate 3D7)) (UniProt Q08210); assay: inhibition of P. falciparum DHODH – biochemical, C-terminal His tag, absorbance 600 nm, primary screen (AID 1175); conditions: PfDHODH enzyme, DCIP absorbance 600 nm; higher = more signal, called active from +8 up or from −8 down;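 further: recombinant parasite enzyme with a five histidine tag at its C terminus; test concentration not given here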
Sequence of Dihydroorotate dehydrogenase (quinone), mitochondrial (Plasmodium falciparum (isolate 3D7)) (Q08210 whole entry, looked up): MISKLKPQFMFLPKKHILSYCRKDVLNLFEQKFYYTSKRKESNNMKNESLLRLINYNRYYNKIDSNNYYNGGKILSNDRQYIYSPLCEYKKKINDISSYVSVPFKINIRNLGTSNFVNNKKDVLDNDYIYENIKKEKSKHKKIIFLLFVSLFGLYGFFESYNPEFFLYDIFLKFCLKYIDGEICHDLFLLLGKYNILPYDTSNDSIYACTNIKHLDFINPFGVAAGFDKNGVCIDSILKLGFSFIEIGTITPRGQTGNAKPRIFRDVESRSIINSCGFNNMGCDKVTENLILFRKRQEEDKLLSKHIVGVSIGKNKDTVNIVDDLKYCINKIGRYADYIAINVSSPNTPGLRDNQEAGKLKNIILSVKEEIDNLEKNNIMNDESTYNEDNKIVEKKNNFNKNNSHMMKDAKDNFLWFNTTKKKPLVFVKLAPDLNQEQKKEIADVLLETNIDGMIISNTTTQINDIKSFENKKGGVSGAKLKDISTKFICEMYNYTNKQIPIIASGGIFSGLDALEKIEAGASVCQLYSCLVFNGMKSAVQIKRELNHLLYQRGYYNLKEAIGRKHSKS

[15] = inhibition of PAO1 biofilm formation – strain PAO1, LB-PBS medium, absorbance 600 nm, primary screen (AID 1176); further: test concentration not given here; conditions: P. aeruginosa PAO1 growth/biofilm, A600, 12 h; higher = more signal
[16] = growth modulation of vineyard yeast isolate – strain RM11-1a, OD600, basal, 24 h, primary screen (AID 1177);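 further: cultures grown under basal conditions with no added stressor; test concentration not given here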; conditions: S. cerevisiae RM11-1a growth, OD600, 24 h; higher = more signal, called active from +8 up or from −8 down
[17] = growth of efflux-deficient E. coli DRC39 – strain DRC39, OD650, 24 h, E. coli filamentation inducers, primary screen (AID 1178);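 further: growth measured as culture turbidity by optical density at 650 nm; test concentration not given here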; conditions: E. coli DRC39 acrAB, higher = more signal, called active from +8 up or from −8 down
[18] = growth of efflux-deficient E. coli DRC39 – strain DRC39, OD650, 48 h, E. coli filamentation inducers, primary screen (AID 1179);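 further: screen aims at cell division blockers that make cells filament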; conditions: E. coli DRC39 delta-acrAB growth, higher = more signal, called active from +8 up or from −8 down
[19] = viability profiling in RPMI8226 myeloma cells – cell-based, resazurin fluorescence, basal, 24 h, PK04 Diversity Set, profiling panel (AID 1180); conditions: higher = more signal;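 further: RPMI8826 multiple myeloma cell line at 5000 cells per well; test concentration not given here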
[20] = target: E3 ubiquitin-protein ligase XIAP (Homo sapiens) (UniProt P98170); assay: small molecules binding XIAP protein – biophysical, small-molecule microarray, fluorescence 635 nm, primary screen (AID 1181); conditions: higher = more signal;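 further: score merges 667 nm emission and signal to noise over triplicate slides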
Sequence of E3 ubiquitin-protein ligase XIAP (Homo sapiens) (P98170 whole entry, looked up): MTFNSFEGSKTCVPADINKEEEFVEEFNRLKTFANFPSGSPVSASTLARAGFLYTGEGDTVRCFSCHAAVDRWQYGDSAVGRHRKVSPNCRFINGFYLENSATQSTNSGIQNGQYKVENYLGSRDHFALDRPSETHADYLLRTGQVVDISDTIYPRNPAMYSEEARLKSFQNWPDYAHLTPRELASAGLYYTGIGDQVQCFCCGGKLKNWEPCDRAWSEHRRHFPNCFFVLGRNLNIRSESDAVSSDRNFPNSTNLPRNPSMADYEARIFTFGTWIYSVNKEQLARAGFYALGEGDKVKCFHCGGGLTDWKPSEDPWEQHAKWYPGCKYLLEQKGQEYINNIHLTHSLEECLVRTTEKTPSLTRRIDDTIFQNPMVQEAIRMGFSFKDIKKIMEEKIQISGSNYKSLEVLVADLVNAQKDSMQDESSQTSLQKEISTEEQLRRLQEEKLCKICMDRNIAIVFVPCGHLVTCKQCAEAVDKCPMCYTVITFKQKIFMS

Compound | z-score [1] | z-score [2] | z-score [3] | z-score [4] | z-score [5] | z-score [6] | z-score [7] | z-score [8] | z-score [9] | z-score [10] | z-score [11] | z-score [12] | z-score [13] | composite z-score [14] | z-score [15] | z-score [16] | z-score [17] | z-score [18] | z-score [19] | composite z-score [20]
C=CCC(OC(C)=O)[C@@H]1[C@@H](N(Cc2ccc(-c3ccccc3)cc2)C(=O)c2cccc3ccccc23)c2cc(OCCCO)ccc2N1C(=O)Cc1ccc(OC)cc1 (stereo not given in full) | -0.0276 | 0.725 | -0.518 | -0.536 | -0.682 | 1.57 | -1.63 (inactive) | 0.78 | 0.401 | -0.399 (inactive) | -0.533 | 0.186 (inactive) | -0.572 (inactive) | -0.0892 (inactive) | -0.121 (inactive) | -0.788 (inactive) | -0.0251 (inactive) | -0.288 (inactive) | -0.505 | -0.264
COc1cc(OC)c(C(O)C2C=CC3C(=O)N(c4ccccc4)C(=O)C3N2Nc2ccc(C(C)C)cc2)cc1Br (stereo not given) | 2.48 | -1.15 | 1.49 | -0.534 | -0.203 | -0.115 | -0.171 (inactive) | -0.126 | -0.66 | -0.101 (inactive) | 0.092 | -4.46 (inactive) | -0.263 (inactive) | 0.145 (inactive) | 2.24 (inactive) | 0.171 (inactive) | 0.238 (inactive) | 0.48 (inactive) | 0.289 | 0.0838
COc1ccc([Si](C)(C)[C@H]2[C@H](CC(=O)N3Cc4ccccc4C[C@H]3CO)O[C@@]3(C(=O)N(c4ccccc4)c4ccccc43)[C@@H]2C)cc1 | -0.782 | 0.898 | -0.755 | -2.67 | -4.49 | 0.959 | -0.652 (inactive) | -1.1 | -0.81 | 0.698 (inactive) | 0.635 | -1.89 (inactive) | -2.45 (inactive) | -1.05 (inactive) | 0.0943 (inactive) | 0.578 (inactive) | 0.346 (inactive) | -0.288 (inactive) | -2.1 | -0.209
COC(=O)[C@H](Cc1ccc(O)cc1)N[C@@H](/C=C/C1CC1)[C@H](O)Cc1ccccc1 | -0.0547 | -1.21 | 0.192 | -1.69 | -0.192 | -1.82 | -0.177 (inactive) | -0.512 | -1.01 | 0.0243 (inactive) | -0.752 | -3.58 (inactive) | -0.163 (inactive) | -0.23 (inactive) | -0.459 (inactive) | 0.0871 (inactive) | -0.396 (inactive) | -0.571 (inactive) | 0.177 | 0.85
O=C1[C@@H]2[C@@H](CC(COc3ccccc3)=C([C@H](O)CCc3ccccc3)[C@@H]2CO)C(=O)N1Cc1ccccc1 | -0.137 | -0.331 | -1.32 | -3.23 | -3.48 | 0.325 | -0.0321 (inactive) | -1.04 | -1.33 | -0.833 (inactive) | -1.38 | -0.0733 (inactive) | -0.577 (inactive) | -2.37 (inactive) | 0.258 (inactive) | 1.47 (inactive) | 0.372 (inactive) | 0.203 (inactive) | -0.664 | 0.15
C=CC[C@]1(C(=O)NCC(O)CO)COC(c2ccc(OCCCO)cc2)=N1 (stereo not given in full) | -0.188 | -0.191 | -0.323 | -0.244 | 0.146 | -0.512 | -0.604 (inactive) | 0.00774 | -0.307 | -0.106 (inactive) | -0.25 | 0.369 (inactive) | -0.772 (inactive) | 0.233 (inactive) | 2.29 (inactive) | 1.33 (inactive) | -0.34 (inactive) | -0.471 (inactive) | -0.412 | -0.266
COC(=O)[C@]1(CCC(=O)OC(C)(C)C)N=C(c2ccc(OCCCO)cc2)O[C@@H]1c1ccccc1N=[N+]=[N-] | -1.31 | 1.25 | -0.527 | -2.84 | -3.53 | 0.874 | 1.78 (inactive) | -1.02 | -1.57 | -1.46 (inactive) | -0.223 | 0.887 (inactive) | -2.56 (inactive) | 0.878 (inactive) | 1.31 (inactive) | 2.29 (inactive) | 0.844 (inactive) | 0.182 (inactive) | -2.15 | 0.0037
